# Measurements as given in PubChem BioAssay (NCI).
# Values joined by “and” are separate entries in the source; they are usually repeats but may differ in a detail not shown here. Equal values may be shown once. The panel holds about 83,000 compounds, 20% with a hit somewhere; the sample as a whole holds those more often.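 Cells were grown in 96-well plates and exposed to the test compound at a single concentration for 48 hours; results are reported as percent growth, with values below 10 considered active.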 A number with no mark means an inactive call. Active and inactive are the calls of the source.
# What was measured:
# Assay in all cases: NCI-60 one-dose screen, 48 h (100 = growth as untreated, 0 = no growth, -100 = all killed)
# SK-MEL-2 melanoma = tested on: SK-MEL-2 melanoma
# EKVX NSCLC = tested on: EKVX NSCLC
# SN12C renal = tested on: SN12C renal
# UO-31 renal = tested on: UO-31 renal
# TK-10 renal = tested on: TK-10 renal
# ACHN renal = tested on: ACHN renal
# CAKI-1 renal = tested on: CAKI-1 renal
# A498 renal = tested on: A498 renal
# CCRF-CEM leukemia = tested on: CCRF-CEM leukemia
# MOLT-4 leukemia = conditions: 10 µM unless noted
compound,measurement,setting,value
Cc1ccc(Cl)cc1NC(=O)N/C(N)=N/c1nc2ccccc2s1,growth,SK-MEL-2 melanoma; 10 µM unless noted,-20.6% (active)
same,growth,EKVX NSCLC; 10 µM unless noted,15.8%
same,growth,SN12C renal; 10 µM unless noted,-40% (active)
same,growth,UO-31 renal; 10 µM unless noted,-13% (active)
same,growth,TK-10 renal; 10 µM unless noted,14.7%
same,growth,ACHN renal; 10 µM unless noted,-50.3% (active)
same,growth,CAKI-1 renal; 10 µM unless noted,-2.72% (active)
same,growth,A498 renal; 10 µM unless noted,5.76% (active)
same,growth,CCRF-CEM leukemia; 10 µM unless noted,-6.91% (active)
same,growth,MOLT-4 leukemia,-8.52% (active)
CC/C(=C(/c1ccc(O)cc1)c1ccc(OCCN(C)C(=O)CCOCCNC(=O)Cc2ccc3c(c2)CN([C@@H]2CCC(=O)NC2=O)C3=O)cc1)c1ccccc1,growth,SK-MEL-2 melanoma; 1 µM,101%
same,growth,SK-MEL-2 melanoma; 10 µM,74.7%
same,growth,EKVX NSCLC; 1 µM,102%
same,growth,EKVX NSCLC; 10 µM,97.8%
same,growth,UO-31 renal; 1 µM,92%
same,growth,UO-31 renal; 10 µM,86.8%
same,growth,TK-10 renal; 1 µM,94%
same,growth,TK-10 renal; 10 µM,93.5%
same,growth,ACHN renal; 1 µM,103%
same,growth,ACHN renal; 10 µM,101%
same,growth,CAKI-1 renal; 1 µM,99%
same,growth,CAKI-1 renal; 10 µM,94.9%
same,growth,A498 renal; 1 µM,127%
same,growth,A498 renal; 10 µM,97.7%
same,growth,CCRF-CEM leukemia; 1 µM,3.79% (active)
same,growth,CCRF-CEM leukemia; 10 µM,22.9%
CC(C)(C)c1ccc(OCc2nc3ccccc3n2-c2cccc(N)c2)cc1,growth,SK-MEL-2 melanoma; 10 µM unless noted,62.8% and 109%
same,growth,EKVX NSCLC; 10 µM unless noted,45.5% and 96.8%
same,growth,SN12C renal; 10 µM unless noted,79.2% and 106%
same,growth,UO-31 renal; 10 µM unless noted,43.4% and 83.6%
same,growth,TK-10 renal; 10 µM unless noted,93.3% and 111%
same,growth,ACHN renal; 10 µM unless noted,70.2% and 112%
same,growth,CAKI-1 renal; 10 µM unless noted,44.4% and 95.6%
same,growth,A498 renal; 10 µM unless noted,142% and 126%
same,growth,CCRF-CEM leukemia; 10 µM unless noted,46% and 96.1%
same,growth,MOLT-4 leukemia,25.4% and 90.9%
CC/C(=C(/c1ccc(O)cc1)c1ccc(OCCN(C)C(=O)COCCOCCNC(=O)c2ccc3c(c2)CN([C@@H]2CCC(=O)NC2=O)C3=O)cc1)c1ccccc1,growth,SK-MEL-2 melanoma; 1 µM,101%
same,growth,SK-MEL-2 melanoma; 10 µM,93.5%
same,growth,EKVX NSCLC; 1 µM,99.1%
same,growth,EKVX NSCLC; 10 µM,93.4%
same,growth,SN12C renal; 1 µM,96%
same,growth,SN12C renal; 10 µM,85%
same,growth,UO-31 renal; 1 µM,87.2%
same,growth,UO-31 renal; 10 µM,87.7%
same,growth,ACHN renal; 1 µM,104%
same,growth,ACHN renal; 10 µM,101%
same,growth,CAKI-1 renal; 1 µM,99.3%
same,growth,CAKI-1 renal; 10 µM,95.5%
same,growth,A498 renal; 1 µM,114%
same,growth,A498 renal; 10 µM,110%
same,growth,CCRF-CEM leukemia; 1 µM,9.04% (active)
same,growth,CCRF-CEM leukemia; 10 µM,12.9%
COc1ccc(N=Nc2c(N)nn3c(-c4ccc([N+](=O)[O-])cc4)ccnc23)cc1,growth,SK-MEL-2 melanoma; 10 µM unless noted,106%
same,growth,EKVX NSCLC; 10 µM unless noted,97.5%
same,growth,SN12C renal; 10 µM unless noted,92.7%
same,growth,UO-31 renal; 10 µM unless noted,97.1%
same,growth,TK-10 renal; 10 µM unless noted,113%
same,growth,ACHN renal; 10 µM unless noted,107%
same,growth,CAKI-1 renal; 10 µM unless noted,88.9%
same,growth,A498 renal; 10 µM unless noted,114%
same,growth,CCRF-CEM leukemia; 10 µM unless noted,92%
same,growth,MOLT-4 leukemia,96%
CC/C(=C(\c1ccc(O)cc1)c1ccc(OCCN(C)C(=O)COCCNC(=O)Cc2ccc3c(c2)CN([C@@H]2CCC(=O)NC2=O)C3=O)cc1)c1ccccc1,growth,SK-MEL-2 melanoma; 1 µM,82.5%
same,growth,SK-MEL-2 melanoma; 10 µM,56.8%
same,growth,EKVX NSCLC; 1 µM,103%
same,growth,EKVX NSCLC; 10 µM,92.1%
same,growth,SN12C renal; 1 µM,73.9%
same,growth,SN12C renal; 10 µM,38.1%
same,growth,UO-31 renal; 1 µM,92%
same,growth,UO-31 renal; 10 µM,91.6%
same,growth,TK-10 renal; 1 µM,105%
same,growth,TK-10 renal; 10 µM,84.2%
same,growth,ACHN renal; 1 µM,104%
same,growth,ACHN renal; 10 µM,102%
same,growth,CAKI-1 renal; 1 µM,99.2%
same,growth,CAKI-1 renal; 10 µM,90.1%
same,growth,A498 renal; 1 µM,117%
same,growth,A498 renal; 10 µM,98.2%
same,growth,CCRF-CEM leukemia; 1 µM,-2.66% (active)
same,growth,CCRF-CEM leukemia; 10 µM,-7.62% (active)
COc1ccc2[nH]c(O)c(N=Nc3nc(-c4ccc(Br)cc4)cs3)c2c1,growth,SK-MEL-2 melanoma; 10 µM unless noted,21.1%
same,growth,EKVX NSCLC; 10 µM unless noted,6.08% (active)
same,growth,SN12C renal; 10 µM unless noted,-46.4% (active)
same,growth,UO-31 renal; 10 µM unless noted,0.841% (active)
same,growth,TK-10 renal; 10 µM unless noted,33.4%
same,growth,ACHN renal; 10 µM unless noted,-64.2% (active)
same,growth,CAKI-1 renal; 10 µM unless noted,2.6% (active)
same,growth,A498 renal; 10 µM unless noted,-78% (active)
same,growth,CCRF-CEM leukemia; 10 µM unless noted,14.7%
same,growth,MOLT-4 leukemia,-17.7% (active)
Cc1ccc(C(=O)Nc2cccc(C(=O)NC(=S)Nc3ccc(S(N)(=O)=O)cc3)c2)cc1,growth,SK-MEL-2 melanoma; 10 µM unless noted,82.7%
same,growth,EKVX NSCLC; 10 µM unless noted,88.2%
same,growth,SN12C renal; 10 µM unless noted,76.8%
same,growth,UO-31 renal; 10 µM unless noted,69.4%
same,growth,TK-10 renal; 10 µM unless noted,104%
same,growth,ACHN renal; 10 µM unless noted,69.3%
same,growth,CAKI-1 renal; 10 µM unless noted,49.5%
same,growth,A498 renal; 10 µM unless noted,109%
same,growth,CCRF-CEM leukemia; 10 µM unless noted,84.5%
same,growth,MOLT-4 leukemia,59.2%
COc1ccc(C2=NN(C(=O)[C@H]3[C@@H](c4ccco4)c4sc(=O)[nH]c4S[C@@H]3C)C(c3ccc4ccccc4c3)C2)cc1 (stereo not given in full),growth,SK-MEL-2 melanoma; 10 µM unless noted,32.3%
same,growth,EKVX NSCLC; 10 µM unless noted,23.2%
same,growth,SN12C renal; 10 µM unless noted,39%
same,growth,UO-31 renal; 10 µM unless noted,19.5%
same,growth,TK-10 renal; 10 µM unless noted,50.4%
same,growth,ACHN renal; 10 µM unless noted,16%
same,growth,CAKI-1 renal; 10 µM unless noted,20.7%
same,growth,A498 renal; 10 µM unless noted,102%
same,growth,CCRF-CEM leukemia; 10 µM unless noted,6.09% (active)
same,growth,MOLT-4 leukemia,12%
CN(C)CCCc1ccc(Nc2cnn(C)c(=O)c2Cl)cc1,growth,SK-MEL-2 melanoma; 10 µM unless noted,112%
same,growth,EKVX NSCLC; 10 µM unless noted,98.1%
same,growth,SN12C renal; 10 µM unless noted,100%
same,growth,UO-31 renal; 10 µM unless noted,88.1%
same,growth,TK-10 renal; 10 µM unless noted,109%
same,growth,ACHN renal; 10 µM unless noted,113%
same,growth,CAKI-1 renal; 10 µM unless noted,83.5%
same,growth,A498 renal; 10 µM unless noted,94.7%
same,growth,CCRF-CEM leukemia; 10 µM unless noted,102%
same,growth,MOLT-4 leukemia,115%
CC(C)(C)C(=O)C1CC(C#N)=C2C=Cc3c(ccc4ccccc34)N21 (stereo not given),growth,SK-MEL-2 melanoma; 10 µM unless noted,92.4%
same,growth,EKVX NSCLC; 10 µM unless noted,79.7%
same,growth,SN12C renal; 10 µM unless noted,92.4%
same,growth,UO-31 renal; 10 µM unless noted,90.5%
same,growth,TK-10 renal; 10 µM unless noted,92.6%
same,growth,ACHN renal; 10 µM unless noted,85.2%
same,growth,CAKI-1 renal; 10 µM unless noted,86.7%
same,growth,A498 renal; 10 µM unless noted,144%
same,growth,CCRF-CEM leukemia; 10 µM unless noted,91.4%
same,growth,MOLT-4 leukemia,81.6%
